FLuc inh: inhibitors of firefly (Photinus pyralis) luciferase. P08659. purified P. pyralis luciferase, luminescence, biochemical. Potency, µM (top dose mostly 115 µM), hits mostly inhibitors. actives 2.5% (n = 76,000); also: nearly all actives have a fitted effect of over 65% in size
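Purified 10nM P. pyralis luciferase with 10uM D-luciferin and 10uM ATP in 50mM Tris acetate pH 7.5, 10mM Mg acetate, 0.01% Tween-20, 0.05% BSA. qHTS titration; luminescence read by CCD imager.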
GPT2 inh: GPT2 alanine aminotransferase inhibition; Q8TD30; Recombinant GPT2, coupled pyruvate oxidase/HRP Amplex Red fluorescence; Potency, µM (series often up to 57.7 µM), hits mostly inhibitors; actives 0.25% (n = 100,000); also: nearly all actives have a fitted effect of over 60% in size
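Inhibition is scored from Amplex Red fluorescence generated when pyruvate oxidase and HRP act on pyruvate released by GPT2. Reactions contain 10ng/uL enzyme, 250uM a-KG and 2mM L-alanine and run 30 min at room temperature.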
HEK cytotox: cytotoxic compounds in HEK 293 cells | HEK 293 viability, ATP luminescence (CellTiter-Glo), 48-72 h | actives 6.6% (n = 94,000) | Potency, µM (titrated, usually from 115 µM), usual class: inhibitors; also: nearly all actives have a fitted effect of over 60% in size
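Viability of HEK 293 cells, plated at 250 cells/well, was judged by cellular ATP after compound treatment for 48 or 72 hr. Luminescence was imaged 10 min after CellTiter-Glo addition at room temperature.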
3T3 cytotox: kills NIH 3T3 cells; NIH 3T3 viability, CellTiter-Glo ATP luminescence, 48-72 h; Potency, µM (highest dose often 96.7 µM), actives largely listed as inhibitors; actives 4.3% (n = 94,000); AID 1345082; also: nearly all actives have a fitted effect of over 55% in size
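Cytotoxicity is measured as loss of cellular ATP: NIH 3T3 cells (400/well) are exposed to compound for 48 or 72 hr at 37 °C, then CellTiter-Glo luminescence is imaged after 10 min at room temperature.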
hNpr1 antagonist: human Npr1 receptor antagonism. P16066. Potency, µM (series often up to 46.3 µM), usual class: inhibitors. actives 1.6% (n = 76,000). HEK293 hNpr1 GloSensor cGMP, ANP-stimulated luminescence. AID 1347048; calls by dose curve; also: nearly all actives have a fitted effect of over 60% in size
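Compound pre-incubated 30 min at room temperature on GloSensor-loaded HEK293 cells stably carrying hNpr1 and the pGS-40F cGMP biosensor. Stimulation uses hNppA at 0.1 nM final; luminescence is taken at baseline and 20 min post-agonist.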
Numbers stand for hits; 0 = inactive; ? = inconclusive; - = no result shown. Rows were chosen to be rich in hits. Some 10% of all compounds tested hit in one or more screens of this group. Unless noted, calls follow the shape of the dose curve; as a rule, active = well fitted curve in the direction sought with a large enough effect; inconclusive = small, poorly fitted or top-dose-only effect, or another doubt; inactive = no such curve, though single readings can be large; an effect the other way counts as inactive or inconclusive.

SMILES | FLuc inh | GPT2 inh | HEK cytotox | 3T3 cytotox | hNpr1 antagonist
Cc1ccc(NC(=O)N2Cc3[nH]cnc3C[C@H]2c2nc(C(C)C)no2)cc1 | ? | 0 | 0 | 0 | 0
O=C(NC1CCN(c2nccc(Nc3ccccc3Cl)n2)CC1)C1CCCC1 | - | 0 | ? | 28µM | -
CC1=C[C@@H](CNC(=O)c2cncnc2)[C@H](C(C)C)C[C@H]1Cc1nnc(-c2ccncc2)o1 | 0 | 0 | 79µM | ? | 0
CCOc1cc(=O)n2c(c1C(=O)NCc1ccccn1)CCCCC2 | 0 | 0 | 0 | ? | 0
COCCNC(=O)c1cc(-c2cccnc2)nc2c1cnn2C | - | 0 | 0 | ? | -
Cn1ccnc1CN1CCN(c2nccc(-c3ccccn3)n2)CC1 | 0 | 0 | 0 | 0 | 0
CCCCCC(=O)N[C@@H](Cn1cc(F)c(=O)[nH]c1=O)C(=O)O | 0 | 0 | 0 | 0 | 0
Cc1oc(-c2ccc(OC(C)C)cc2)nc1Cn1ccn2nc3c(c2c1=O)CCCC3 | 0 | 0 | 8.9µM | ? | 0
O=C(NC1CCCC1)N1CCC(C(=O)N2CCC(c3nc4ncccc4[nH]3)CC2)C1 (centres undefined) | - | ? | 0 | 0 | -
COc1cccc(-c2noc(Nc3cc(OC)c(OC)c(OC)c3)n2)c1 | ? | ? | 44.7µM | ? | 0
O=C(c1ccc2c(c1)OCO2)N1CCC2(CC1)N=C(c1ccccc1)NO2 | 40µM | 0 | 0 | 0 | 0
FC(F)(F)c1ccc(-c2cnc([C@@H]3COCCN3Cc3ccccn3)[nH]2)cc1 | 0 | 0 | 56µM | 40µM | 0
Cc1ccc(C2Cn3nnc(C(=O)N4CCC(C(=O)NCC(C)C)CC4)c3CO2)cc1 (centres undefined) | 22.4µM | 0 | 0 | 0 | 0
COc1cccc(C(=O)NC[C@@H]2CC[C@H]3C[C@@H]2C3(C)C)c1 | 0 | 0 | 89µM | ? | 0
O=C(c1ccoc1)N1CCC(n2cc(-c3nc(-c4ccccc4)no3)nn2)CC1 | ? | 0 | ? | ? | 0
CC(C)Oc1cccc(-c2nc(C(=O)NCc3ccco3)cs2)c1 | ? | 0 | ? | ? | 0
CN(Cc1cccc(CCN)c1)Cc1cnn(-c2ccc(F)cc2)c1 | 0 | 0 | ? | 45µM | 0
CCCOc1ccc(CN2CCn3nnc(CCC(=O)N4CCCC4)c3C2)cc1 | - | 0 | ? | 0 | -
O=C(c1ccc(Cl)cc1)N1CCN(c2nccc(Nc3ccccc3Cl)n2)CC1 | - | 0 | 22µM | ? | -
O=[S+]1([O-])c2cccnc2O[C@@H](COCc2ccccc2)CN1Cc1ccc2c(c1)OCO2 | - | 0 | ? | ? | -
Cc1cc(C(=O)N2CCCC(C(=O)Nc3cccc(-c4cc5ccccc5[nH]4)c3)C2)nn1C (centres undefined) | ? | 0 | 32µM | ? | 0
COc1cccc(C(=O)NC2CCN(c3nccc(Nc4ccccc4Cl)n3)CC2)c1 | - | 0 | ? | 35µM | -
COc1ccc(NC(=O)Cn2c(N3CCCCC3)nc(C)c(C)c2=O)cc1Cl | 0 | 0 | 25µM | ? | 0
Cc1ccc(Nc2ccnc(N3CCCC3C(=O)N3CCN(Cc4ccccc4)CC3)n2)cc1 (centres undefined) | - | 0 | 14.1µM | 35.5µM | -
COc1ccc(CCC(=O)N2CCN(c3nnc4ccc(Cl)cn34)CC2)cc1 | 0 | ? | 0 | 0 | 0
COCCn1ncc(N2CCCC(CC(=O)N3CCCN(C)CC3)C2)cc1=O (centres undefined) | - | 0 | 0 | 0 | -
c1cc(CNC[C@H]2Cn3cc(-c4ccc5c(c4)OCCCO5)nc3CO2)ccn1 | 45µM | 0 | 0 | 0 | 0
COc1ccc(-c2cc(N3CCN(C(=O)c4ccc(C)nc4)CC3)n[nH]2)cc1 | 0 | 0 | ? | ? | 0

From PubChem
